The results in this text go back to PubChem BioAssay AID493056 (National Center for Advancing Translational Sciences (NCATS), 2011).

SMILES strings stand for the structures. Screen size: about 360,000 compounds; about 2,400 (0.67%) were called active. No stated cut-off is given here; in the data, active means enhancement above about 30%; inactive means the rest. Many of the other results were omitted from the sample, so actives are more common in it than they were.

In the experiment the target is Thyrotropin-releasing hormone receptor (Homo sapiens) (UniProt P34981). Nature of the experiment: qHTS for Small Molecule Agonists and Allosteric Enhancers of Human TRH Receptor: Primary Screen for Enhancers. Further: 0% is about no effect. Particulars: TRHR cells, fluo-8 calcium fluorescence, EC20 TRH enhancement; at 2 µM; active compounds read high. The method in brief: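 Enhancer read-out: after compound pinning and an initial kinetic agonist-mode read, an EC20 of TRH (10 nM final) was injected and fluo-8 calcium signal (Ex 480/Em 530) followed at 1 s/cycle for 100 cycles in TRHR-expressing cells.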
Chain of Thyrotropin-releasing hormone receptor (Homo sapiens) (P34981 whole entry, looked up): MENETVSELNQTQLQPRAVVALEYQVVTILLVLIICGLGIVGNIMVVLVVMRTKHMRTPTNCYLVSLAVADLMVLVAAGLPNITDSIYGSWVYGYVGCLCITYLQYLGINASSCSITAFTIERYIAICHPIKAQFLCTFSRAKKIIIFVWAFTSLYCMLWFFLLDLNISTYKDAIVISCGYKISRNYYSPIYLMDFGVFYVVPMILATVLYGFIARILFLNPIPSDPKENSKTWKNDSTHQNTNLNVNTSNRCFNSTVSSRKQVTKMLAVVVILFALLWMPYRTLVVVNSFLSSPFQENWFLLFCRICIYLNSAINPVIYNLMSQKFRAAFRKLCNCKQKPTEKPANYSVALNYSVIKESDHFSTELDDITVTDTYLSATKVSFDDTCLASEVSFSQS
For orientation: qHTS replaces the single test concentration by a dilution series.
As for `O=C(COC(=O)c1c2c(nc3ccccc13)CCCC2)c1ccc(Br)s1`, the enhancement is 35% (active).

As to `O=C(Nc1nnc(C2CC(=O)N(c3ccc(Cl)cc3)C2)s1)c1ccco1` (stereo not given), the enhancement was -3.65% (inactive).

`CN1CCN(S(=O)(=O)c2ccc(N3CCN(S(=O)(=O)c4cccs4)CC3)nc2)CC1`: the enhancement was 39.6% (active).

In the case of `COc1cc2nc(NCC(C)c3ccccc3)n3nc(-c4ccccc4)nc3c2cc1OC` (stereo not given), the enhancement is 15.5% (inactive).

As for `CCOc1cc(/C=C2\SC(N3CCCC(C)C3)=NC2=O)ccc1O` (stereo not given), the enhancement is -4.09% (inactive).

With `O=C(C1CCN(C2CCN(Cc3ccc4cc(F)ccc4n3)CC2)CC1)N1CCCC1`, the enhancement is -6.35% (inactive).

For `CCN(CC)c1ccc(C2C(C(N)=O)=C(C)Nc3nc(SCc4ccccc4)nn32)cc1` (stereo not given), the enhancement was 3.72% (inactive).

As to `CN(C(=O)CSc1nnc(Nc2ccccc2)s1)C1CCS(=O)(=O)C1` (stereo not given), the enhancement is 51.4% (active).

Consider `C/C(=N\OC(=O)c1ccccc1)c1c(C)nc2cc(C)ccn12`, for which the enhancement was -2.45% (inactive).

Consider `CCc1ccc(NC(=O)CSc2nc3c([nH]c4ccccc43)c(=O)n2-c2cccc(OC)c2)cc1`, for which the enhancement was 2.51% (inactive).

Regarding `Cc1ccc(NC2=C(c3ccc(C(F)(F)F)cc3)C(=O)c3ccccc32)cc1F`, the enhancement was -15.7% (inactive).

Take `Cc1ccc(S(=O)(=O)c2nc(-c3cccs3)oc2NCc2cccnc2)cc1`: the enhancement is -3.44% (inactive).

Turning to `CCCn1c2ccccc2c2cnn(CC(=O)NCCCOC(C)C)c(=O)c21`, the enhancement was 10.8% (inactive).

In the case of `CCC(CC)c1nnc(NC(=O)c2nn(C)c(=O)c3ccccc23)s1`, the enhancement was 6.49% (inactive).

For the molecule `CSc1nnnn1-c1c(C)cc(C)cc1C`, the enhancement was 41.9% (active).

Take `CCOc1ccc(NC(=O)CSc2c3c(nc4ccccc24)CCCC3)cc1`: the enhancement was -3.93% (inactive).

Consider `Cc1ccc(O)c(NC(=O)c2cc(-c3ccc(F)cc3)no2)c1`, for which the enhancement is -8.05% (inactive).

On to `CCc1ccc(S(=O)(=O)Nc2ccc(C)c(NS(C)(=O)=O)c2)cc1`, for which the enhancement was 2.33% (inactive).

As for `O=C(Cn1c(=O)nc(-c2ccccc2)c2cc(Cl)ccc21)NCc1ccc(Cl)cc1`, the enhancement was 10.8% (inactive).

In the case of `COc1ccc(C2CC(=O)Nc3c2c(=O)nc2c(C)cccn32)cc1OC` (stereo not given), the enhancement is 15% (inactive).

On to `CN1C(=O)c2cccc3c(N)ccc(c23)C1=O`, for which the enhancement is 50.3% (active).

Consider `O=C(c1ccc2ccccc2n1)N1CCN(c2ccccc2Cl)CC1`, for which the enhancement was 2.59% (inactive).

As to `O=S(=O)(c1cccs1)N1CCN(CCOc2ccccc2)CC1`, the enhancement is 5.02% (inactive).

In the case of `CC(C)(C)OC(=O)N1CCC(c2c(C(=O)N3CCN(c4cccc(Cl)c4)CC3)cnn2-c2cccc(Cl)c2)CC1`, the enhancement is -12.3% (inactive).

On to `O=C(Nc1ccccc1N1CCN(C(=O)c2ccccc2)CC1)c1ccco1`, for which the enhancement is 7.38% (inactive).

As to `COc1ccc(CNC(=O)c2cc3cccc(OC)c3oc2=O)cc1`, the enhancement is 5.25% (inactive).

Turning to `CC(C)(C)n1nc2c(c1NC(=O)c1cc3ccccc3o1)CSC2`, the enhancement is 1.55% (inactive).

Consider `O=C(CNC(=O)c1ccc(Cl)cc1Cl)OC(C(=O)Nc1cc(C(F)(F)F)ccc1Cl)c1ccccc1` (stereo not given), for which the enhancement was 10.6% (inactive).

For the molecule `COc1ccc(C2(C)NC(=O)N(CC(=O)c3ccc4c(c3)OCO4)C2=O)cc1` (stereo not given), the enhancement is 2.8% (inactive).

On to `CCc1nn(CC(=O)N2CCN(c3cccc(C(F)(F)F)c3)CC2)c(=O)c2cc3occc3n12`, for which the enhancement was 6.05% (inactive).

In the case of `Cc1ccccc1OCc1nc2c3cnn(-c4ccccc4F)c3ncn2n1`, the enhancement was 8.56% (inactive).

On to `Cc1cc(C)cc(NC(=O)NC2CCCCCCC2)c1`, for which the enhancement was -4.13% (inactive).

Consider `O=C(NCc1cccs1)c1ccc(Br)o1`, for which the enhancement is -3.47% (inactive).

Regarding `C=CCC1=C/C(=C\c2c(N)n3nc(CC(=O)N4CCOCC4)sc3nc2=O)C=C(OC)C1=O`, the enhancement is 52.7% (active).

As to `O=C(Nc1nnc(-c2ccc(Cl)cc2)o1)c1ccccc1Br`, the enhancement is 1.12% (inactive).

In the case of `S=C(Nc1ccc(Br)cc1Cl)NC1CCN(Cc2ccccc2)CC1`, the enhancement was 1.92% (inactive).

Turning to `Cc1cccc(N2CCN(C(=O)CN(C)S(=O)(=O)c3ccc4c(c3)CCC(=O)N4)CC2)c1C`, the enhancement was 2.84% (inactive).

With `COc1ccc(OCc2n[nH]c(=S)n2N)cc1`, the enhancement was 41.1% (active).

For the molecule `CN(CC(=O)Nc1ccccc1F)S(=O)(=O)c1ccc2c(c1)c(=O)n(C)c(=O)n2C`, the enhancement was -1.52% (inactive).

With `O=C1NC(c2ccccc2)Oc2ccccc21` (stereo not given), the enhancement was 36.1% (active).

Turning to `CSCCC(C(=O)NC1=NCCS1)N1C(=O)c2ccccc2C1=O` (stereo not given), the enhancement is 33.2% (active).

As for `CCCCn1c(=N)c(S(=O)(=O)c2ccccc2)cc2c(=O)n3cccc(C)c3nc21`, the enhancement was 1.28% (inactive).

Take `Cc1ccc(NC(=O)CSc2nc3c([nH]c4ccccc43)c(=O)n2-c2ccccc2)c(C)c1`: the enhancement was 39.6% (active).

On to `COc1ccc(Cl)cc1NC(=O)CN(C)CC(=O)Nc1ccc2c(c1)OCO2`, for which the enhancement was -3.24% (inactive).

With `Cc1ccc2oc(C(=O)Nc3ccc(S(=O)(=O)N4CCCCCC4)cc3)cc(=O)c2c1`, the enhancement was 0.734% (inactive).

For the molecule `Cc1ccc(-n2nc(CO)c(C(=O)NCCc3ccccc3)n2)cc1`, the enhancement is -1.1% (inactive).

For `CCOc1ccc(-n2c(SCC(=O)NCc3ccccc3)nc3n[nH]c(C)c3c2=N)cc1`, the enhancement is -5.76% (inactive).

On to `COc1ccc(CNC(=O)C2=Cc3cccc(OC)c3OC2)cc1OC`, for which the enhancement was -3.7% (inactive).

Take `O=C(CN1CCN(c2ncccn2)CC1)Nc1ccccc1C(F)(F)F`: the enhancement is 0.988% (inactive).

Turning to `O=S(=O)(c1ccc2c(c1)OCCO2)N1CCN(S(=O)(=O)c2cc(F)ccc2F)CC1`, the enhancement is 6.77% (inactive).

As to `CCc1ccc(N2C(=O)CN(S(=O)(=O)CC)CC2(C)C(=O)NC2CCCCC2)cc1` (stereo not given), the enhancement is -0.256% (inactive).

Take `Cc1ccc2c(=O)c(C(=O)c3ccc(F)cc3)cn(CC(=O)NC3CCCCC3)c2n1`: the enhancement is 7.98% (inactive).

For `Cc1cccc(-c2nnc(SCC(=O)N3CCCc4ccccc43)o2)c1`, the enhancement is -6.5% (inactive).

Regarding `Cc1cccc(-c2nc(SCc3ccc(Br)cc3)n3[nH]c(=O)cc3n2)c1`, the enhancement was 4.69% (inactive).

For the molecule `C[C@H](NC(=O)NCCc1ccccc1)C(=O)O`, the enhancement is 33.9% (active).

Take `O=C(/C=C/c1ccc(Cl)c([N+](=O)[O-])c1)c1cccnc1`: the enhancement is 36.2% (active).

Consider `CCCNc1ncnc2c1c(-c1ccccc1)cn2-c1ccc(OCC)cc1`, for which the enhancement is -5.52% (inactive).

With `COc1ccc(NC(=O)CSc2nc3ccccc3[nH]2)cc1`, the enhancement is 39.7% (active).

Consider `O=C(CN1CCN(c2ccccn2)CC1)NCc1cccs1`, for which the enhancement was 17.1% (inactive).

`CCOc1ccccc1CNC(=O)c1ccc(-n2c(C)cc3c2CCC(C)C3)cc1` (stereo not given): the enhancement is -0.716% (inactive).

As to `COc1cc2c(cc1OC)C(COc1ccc(F)cc1)N(C(=O)c1ccccc1F)CC2` (stereo not given), the enhancement was -0.875% (inactive).

On to `Cc1ccc(-c2nc(SCc3ccc(Br)cc3)n3[nH]c(=O)cc3n2)cc1`, for which the enhancement was -0.363% (inactive).

Turning to `O=C(COc1ccc(S(=O)(=O)N2CCCCC2)cc1)NCc1ccccn1`, the enhancement is 36.9% (active).

Take `Cc1cccc(NC(=O)CSc2nc3c([nH]c4ccccc43)c(=O)n2-c2cc(C)cc(C)c2)c1`: the enhancement was 1.49% (inactive).

In the case of `Cn1nnnc1Sc1ncnc2scc(-c3ccccc3[N+](=O)[O-])c12`, the enhancement is -1.81% (inactive).

`CCC(=O)N1c2ccccc2CC1C(=O)N1CCN(c2ccccc2)CC1` (stereo not given): the enhancement is -2.98% (inactive).

As for `Cc1cc(C)c(NC(=O)CCc2c(C)nc3c(c(C)nn3C(C)(C)C)c2C)c(C)c1`, the enhancement is 31% (active).

Consider `Cc1ccccc1-n1nc(C)c2cc(C(=O)NC3CC3)sc21`, for which the enhancement was -3% (inactive).

As for `COc1cccc(C2/C(=C(/O)c3ccncc3)C(=O)C(=O)N2CCCN(C)C)c1` (stereo not given), the enhancement is 5.69% (inactive).

As for `COc1cc(Cl)c(NC(=O)C(NS(=O)(=O)c2cccs2)C(C)C)c(OC)c1` (stereo not given), the enhancement was 8.88% (inactive).

For the molecule `CCc1[nH]nc(C(=O)N2CCCC(CO)(Cc3ccc(F)cc3F)C2)c1C` (stereo not given), the enhancement was -3.46% (inactive).

In the case of `O=C(CSc1nnc(-c2ccccc2F)o1)Nc1cccc(C(F)(F)F)c1`, the enhancement is 8.13% (inactive).

For the molecule `COc1ccc(-c2cc(C(=O)Nc3sc4c(c3C(N)=O)CCCC4)no2)cc1`, the enhancement was 10.2% (inactive).

As to `C#CC(C)(CC)NC(=O)Cn1nnc(-c2ccc(OCc3c(F)cccc3Cl)cc2)n1` (stereo not given), the enhancement was 1.56% (inactive).

Turning to `Cc1cc(-c2ccccc2)n2nc(C)c(-c3ccccc3)c2n1`, the enhancement is -0.179% (inactive).

In the case of `CCOc1ccc(C(C)=O)cc1COC(=O)CNC(=O)c1cccs1`, the enhancement is 34.6% (active).

Consider `CCOC(=O)C1=C(O)/C(=C/c2ccc(OCC(=O)Nc3ccc(C)cc3)cc2)N=C1C`, for which the enhancement is -0.756% (inactive).

With `Cc1ccc(CCNC(=O)c2ccc3c(c2)nc2n3CCC(C)C2)cc1` (stereo not given), the enhancement is -2.39% (inactive).

As to `COc1cc(OC)c(NC(=O)c2c3c(nn2C)-c2ccccc2SC3)cc1Cl`, the enhancement was 2.77% (inactive).

For `COc1ccc(C2(C)ON(c3ccccc3C(F)(F)F)C2=O)cc1` (stereo not given), the enhancement was 35% (active).

As to `CC1COc2ccccc2N1S(=O)(=O)c1ccccc1` (stereo not given), the enhancement was -5.39% (inactive).

In the case of `C/C(=N\NC(=O)Cc1ccccc1[N+](=O)[O-])c1cccnc1`, the enhancement was 2.77% (inactive).

As to `CCOC(=O)c1[nH]c(C)c(C(=O)OCC(=O)N2c3ccccc3CC2C)c1C` (stereo not given), the enhancement is -0.269% (inactive).

Consider `O=C(NCc1cccs1)c1cc(-c2ccccn2)nc2ccc(Br)cc12`, for which the enhancement is 30.5% (active).

In the case of `N#Cc1ccc(Oc2cc(C(F)(F)F)nc(-c3ccccn3)n2)cc1`, the enhancement is 55.8% (active).

As for `O=C(NCCCNCc1ccccc1)c1ccc(/C=N/O)nc1`, the enhancement was 15.9% (inactive).

For the molecule `CCn1nc(C)c(CNC(=O)C2CCC(=O)N(Cc3cccc(F)c3)C2)c1C` (stereo not given), the enhancement is 31.7% (active).

As to `O=C(NCC(=O)N(CC1CCCO1)C(C(=O)NC1CCCCC1)c1ccccc1)c1ccco1` (stereo not given), the enhancement is 35.9% (active).

For `Cc1ccc(C)c(NC(=O)CSC2=Nc3ccccc3N=C(c3ccc(F)cc3)C2)c1`, the enhancement was -0.667% (inactive).

Take `Cc1cccc(NC(=O)CSc2ncc(-c3ccccc3)[nH]2)c1C`: the enhancement was -2.76% (inactive).
